# Like-named read-outs stand apart in the source and are kept apart here.
# Legend:
# FGFR1 = conditions: concentration: 1 μM, replicates: in singlicate; n = 1
# FGFR2 = conditions: concentration: 1 μM, replicates: in singlicate; n = 1
# FGFR3 = conditions: concentration: 1 μM, replicates: in singlicate; n = 1
# FGFR4 = conditions: concentration: 1 μM, replicates: in singlicate; n = 1
# FGR = conditions: concentration: 1 μM, replicates: in singlicate; n = 1
# FLT1 = conditions: concentration: 1 μM, replicates: in singlicate; n = 1
# FLT3-autoinhibited = conditions: concentration: 1 μM, replicates: in singlicate; n = 1
# FLT3 = conditions: concentration: 1 μM, replicates: in singlicate; n = 1
# FLT4 = conditions: concentration: 1 μM, replicates: in singlicate; n = 1
# FRK = conditions: concentration: 1 μM, replicates: in singlicate; n = 1
# FYN = conditions: concentration: 1 μM, replicates: in singlicate; n = 1
# GAK = conditions: concentration: 1 μM, replicates: in singlicate; n = 1
# GCN2(Kin.Dom.2,S808G) = tested on: T1, GCN2(Kin.Dom.2,S808G); conditions: concentration: 1 μM, replicates: in singlicate; n = 1
# T1 construct: gene EIF2AK4
# GRK1 = conditions: concentration: 1 μM, replicates: in singlicate; n = 1
# GRK2 = tested on: T2, GRK2; conditions: concentration: 1 μM, replicates: in singlicate; n = 1
# T2 construct: gene ADRBK1
# GRK3 = tested on: T3, GRK3; conditions: concentration: 1 μM, replicates: in singlicate; n = 1
# T3 construct: gene ADRBK2
# GRK4 = conditions: concentration: 1 μM, replicates: in singlicate; n = 1
# GRK7 = conditions: concentration: 1 μM, replicates: in singlicate; n = 1
# GSK3A = conditions: concentration: 1 μM, replicates: in singlicate; n = 1
# GSK3B = conditions: n = 1
# [1] = concentration: 1 μM, replicates: in singlicate
# 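Also: KINOMEscan kinase panel screen.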
smiles,measurement,setting,value
CN(c1ccc(NC(=O)N2CCN(CCCN3CCOCC3)CC2)cc1)c1ccnc(Nc2ccc(CS(C)(=O)=O)cc2)n1.Cl [GW830899],%Inh,FGFR1,0%
same,%Inh,FGFR2,9%
same,%Inh,FGFR3,8%
same,%Inh,FGFR4,5%
same,%Inh,FGR,35%
same,%Inh,FLT1,73%
same,%Inh,FLT3-autoinhibited,75%
same,%Inh,FLT3,92.7%
same,%Inh,FLT4,38%
same,%Inh,FRK,32%
same,%Inh,FYN,18%
same,%Inh,GAK,59%
same,%Inh,"GCN2(Kin.Dom.2,S808G)",0%
same,%Inh,GRK1,0%
same,%Inh,GRK2,0%
same,%Inh,GRK3,0%
same,%Inh,GRK4,43%
same,%Inh,GRK7,0%
same,%Inh,GSK3A,0%
same,%Inh,GSK3B; [1],0%
Fc1cc(Cl)ccc1Nc1ccnc2cc(-c3ccc(CN4CCSCC4)o3)ccc12 [GW560106],%Inh,FGFR1,47%
same,%Inh,FGFR2,34%
same,%Inh,FGFR3,11%
same,%Inh,FGFR4,19%
same,%Inh,FGR,90.8%
same,%Inh,FLT1,87%
same,%Inh,FLT3-autoinhibited,0%
same,%Inh,FLT3,72%
same,%Inh,FLT4,91.6%
same,%Inh,FRK,86%
same,%Inh,FYN,90.5%
same,%Inh,GAK,84%
same,%Inh,"GCN2(Kin.Dom.2,S808G)",0%
same,%Inh,GRK1,0%
same,%Inh,GRK2,0%
same,%Inh,GRK3,32%
same,%Inh,GRK4,3%
same,%Inh,GRK7,0%
same,%Inh,GSK3A,22%
same,%Inh,GSK3B; [1],0%
COc1ccc(NC(=O)c2ccoc2)cc1-c1ccc(C(=O)NCC2CC2)cc1 [GW810437],%Inh,FGFR1,3%
same,%Inh,FGFR2,0%
same,%Inh,FGFR3,0%
same,%Inh,FGFR4,1%
same,%Inh,FGR,0%
same,%Inh,FLT1,0%
same,%Inh,FLT3-autoinhibited,0%
same,%Inh,FLT3,0%
same,%Inh,FLT4,12%
same,%Inh,FRK,14%
same,%Inh,FYN,0%
same,%Inh,GAK,0%
same,%Inh,"GCN2(Kin.Dom.2,S808G)",0%
same,%Inh,GRK1,24%
same,%Inh,GRK2,0%
same,%Inh,GRK3,0%
same,%Inh,GRK4,0%
same,%Inh,GRK7,0%
same,%Inh,GSK3A,0%
same,%Inh,GSK3B; [1],26%
Cl.O=C(Nc1ccc(Oc2ccc3[nH]c(NC(=O)c4ccco4)nc3c2)cc1)Nc1cc(C(F)(F)F)ccc1F [GW683134],%Inh,FGFR1,40%
same,%Inh,FGFR2,77%
same,%Inh,FGFR3,36%
same,%Inh,FGFR4,12%
same,%Inh,FGR,24%
same,%Inh,FLT1,98.5%
same,%Inh,FLT3-autoinhibited,25%
same,%Inh,FLT3,99.4%
same,%Inh,FLT4,99.9%
same,%Inh,FRK,77%
same,%Inh,FYN,42%
same,%Inh,GAK,0%
same,%Inh,"GCN2(Kin.Dom.2,S808G)",10%
same,%Inh,GRK1,0%
same,%Inh,GRK2,0%
same,%Inh,GRK3,11%
same,%Inh,GRK4,100%
same,%Inh,GRK7,0%
same,%Inh,GSK3A,0%
same,%Inh,GSK3B; [1],9%
Nc1cccc(-c2ccc3c(N)n[nH]c3c2)c1 [GSK2193613],%Inh,FGFR1,74%
same,%Inh,FGFR2,0%
same,%Inh,FGFR3,0%
same,%Inh,FGFR4,0%
same,%Inh,FGR,23%
same,%Inh,FLT1,14%
same,%Inh,FLT3-autoinhibited,0%
same,%Inh,FLT3,14%
same,%Inh,FLT4,0%
same,%Inh,FRK,0%
same,%Inh,FYN,13%
same,%Inh,GAK,44%
same,%Inh,"GCN2(Kin.Dom.2,S808G)",0%
same,%Inh,GRK1,0%
same,%Inh,GRK2,0%
same,%Inh,GRK3,55%
same,%Inh,GRK4,9%
same,%Inh,GRK7,0%
same,%Inh,GSK3A,0%
same,%Inh,GSK3B; [1],96.2%
O=C(Nc1n[nH]c2cc(-c3cccs3)ccc12)C1CC1 [SB-731284],%Inh,FGFR1,18%
same,%Inh,FGFR2,0%
same,%Inh,FGFR3,0%
same,%Inh,FGFR4,0%
same,%Inh,FGR,0%
same,%Inh,FLT1,0%
same,%Inh,FLT3-autoinhibited,65%
same,%Inh,FLT3,59%
same,%Inh,FLT4,18%
same,%Inh,FRK,0%
same,%Inh,FYN,0%
same,%Inh,GAK,0%
same,%Inh,"GCN2(Kin.Dom.2,S808G)",0%
same,%Inh,GRK1,56%
same,%Inh,GRK2,0%
same,%Inh,GRK3,0%
same,%Inh,GRK4,47%
same,%Inh,GRK7,0%
same,%Inh,GSK3A,52%
same,%Inh,GSK3B; 1 µM,57%
c1ccc(Oc2ccc(Nc3ccnc4cc(-c5ccc(CN6CCCCC6)o5)ccc34)cc2)nc1 [GW567143],%Inh,FGFR1,9%
same,%Inh,FGFR2,0%
same,%Inh,FGFR3,1%
same,%Inh,FGFR4,1%
same,%Inh,FGR,65%
same,%Inh,FLT1,20%
same,%Inh,FLT3-autoinhibited,67%
same,%Inh,FLT3,98.4%
same,%Inh,FLT4,23%
same,%Inh,FRK,33%
same,%Inh,FYN,74%
same,%Inh,GAK,79%
same,%Inh,"GCN2(Kin.Dom.2,S808G)",24%
same,%Inh,GRK1,0%
same,%Inh,GRK2,0%
same,%Inh,GRK3,8%
same,%Inh,GRK4,0%
same,%Inh,GRK7,0%
same,%Inh,GSK3A,4%
same,%Inh,GSK3B; [1],8%
Cc1ccc(Nc2ccnc(Nc3ccc(C)c(F)c3)n2)cc1O.Cl [GW582868],%Inh,FGFR1,1%
same,%Inh,FGFR2,0%
same,%Inh,FGFR3,12%
same,%Inh,FGFR4,5%
same,%Inh,FGR,85%
same,%Inh,FLT1,46%
same,%Inh,FLT3-autoinhibited,0%
same,%Inh,FLT3,59%
same,%Inh,FLT4,72%
same,%Inh,FRK,92.9%
same,%Inh,FYN,79%
same,%Inh,GAK,53%
same,%Inh,"GCN2(Kin.Dom.2,S808G)",36%
same,%Inh,GRK1,100%
same,%Inh,GRK2,0%
same,%Inh,GRK3,70%
same,%Inh,GRK4,0%
same,%Inh,GRK7,0%
same,%Inh,GSK3A,14%
same,%Inh,GSK3B; [1],7%
COc1cc(Nc2nccc(N3CCC(NC(=O)Nc4ccc5c(c4)OCO5)C3)n2)cc(OC)c1OC (centres unmarked) [GSK1379766],%Inh,FGFR1,0%
same,%Inh,FGFR2,0%
same,%Inh,FGFR3,0%
same,%Inh,FGFR4,0%
same,%Inh,FGR,4%
same,%Inh,FLT1,26%
same,%Inh,FLT3-autoinhibited,8%
same,%Inh,FLT3,65%
same,%Inh,FLT4,16%
same,%Inh,FRK,0%
same,%Inh,FYN,36%
same,%Inh,GAK,21%
same,%Inh,"GCN2(Kin.Dom.2,S808G)",0%
same,%Inh,GRK1,0%
same,%Inh,GRK2,0%
same,%Inh,GRK3,8%
same,%Inh,GRK4,0%
same,%Inh,GRK7,0%
same,%Inh,GSK3A,0%
same,%Inh,GSK3B; [1],2%
COc1cc(Nc2ccnc3cc(-c4ccncc4)ccc23)cc(OC)c1OC.Cl [GW494610],%Inh,FGFR1,23%
same,%Inh,FGFR2,14%
same,%Inh,FGFR3,15%
same,%Inh,FGFR4,0%
same,%Inh,FGR,81%
same,%Inh,FLT1,21%
same,%Inh,FLT3-autoinhibited,0%
same,%Inh,FLT3,3%
same,%Inh,FLT4,0%
same,%Inh,FRK,44%
same,%Inh,FYN,75%
same,%Inh,GAK,84%
same,%Inh,"GCN2(Kin.Dom.2,S808G)",0%
same,%Inh,GRK1,4%
same,%Inh,GRK2,0%
same,%Inh,GRK3,35%
same,%Inh,GRK4,5%
same,%Inh,GRK7,0%
same,%Inh,GSK3A,10%
same,%Inh,GSK3B; [1],0%

# Source: paper PMC5540273 (PLoS ONE, 2017)
